Experimental data published in PubChem BioAssay (NCATS).
“And” between values parts separate entries of the source, which are not always exact repeats. Equal values may be shown once. Records with an inconclusive call do not appear. A call without a number means that no potency is given here. The source made the active and inactive calls. Calls follow the shape of the dose curve; as a rule, active = well fitted curve in the direction sought with a large enough effect; inconclusive = small, poorly fitted or top-dose-only effect, or another doubt; inactive = no such curve, though single readings can be large; an effect the other way counts as inactive or inconclusive. Where a SMILES comes first, the peptide text is derived from it. [ ]: non-standard residue; d: D form. pGlu = O=C1CC[C@@H](C(=O)O)N1; Thz = O=C(O)[C@@H]1CSCN1
Potency is read from the fitted curve at half-maximal effect.

Test: qHTS assay for cell viability of HEK293 cells (AID 743288); also: nearly all actives have a fitted effect of over 50% in size
Settings: ATP luminescence (CellTiter-Glo), 18 h; max response: hits give low values
In short: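 Viable-cell counts were inferred from luciferase-based ATP content in HEK293 cells seeded at 2,000/well, pre-incubated ≥5 h, then dosed with DMSO-solubilised compounds for 18 h at 37 C.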
For `N=C1N=C(N)c2cc3ccccc3cc21`, the Potency was 44.7 µM (active). With `O=C(OCc1ccccc1)c1ccccc1` the max response was -7.64% (inactive). For `O=C(O)[C@H](O)[C@@H](O)[C@H](O)[C@H](O)CO`, the max response was -14.1% (inactive). With `COc1cc(CNC(=O)CCCC/C=C/C(C)C)ccc1O` the max response was -3.17% (inactive) and -17.3% (inactive). In the case of `Nc1ccc(O)c(C(=O)O)c1`, the max response is reported as -0.669% (inactive) and -7.83% (inactive). In the case of `S=c1[nH]c2ccccc2s1`, the max response is reported as 3.04% (inactive) and -5.55% (inactive). In the case of `c1ccc2sc(SSc3nc4ccccc4s3)nc2c1`, the max response is reported as -16% (inactive) and 1.48% (inactive). In the case of `C=CCCCCCCCCC(=O)O`, the max response is reported as -1.32% (inactive). For `CN1[C@@H]2CC[C@H]1CC(OC(=O)C(CO)c1ccccc1)C2` (stereo not given in full), the max response was -4.41% (inactive). With `O=C(O)c1ccccc1Nc1cccc(C(F)(F)F)c1` the max response was -8.76% (inactive).

Test: qHTS assay for cell viability of the p53RE-bla HCT-116 cell line (AID 743292); also: nearly all actives have a fitted effect of over 55% in size
Settings: p53RE-bla HCT-116 viability, ATP luminescence, 16 h; series mostly up to 95 µM
In short: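 After plating at 4,000 cells per well and a 5 h rest at 37 C, HCT-116 cells carrying p53RE-bla received test chemicals in DMSO. Sixteen hours later at 37 C, CellTiter-Glo was added and luminescence recorded following 30 min at room temperature.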
With `N=C1N=C(N)c2cc3ccccc3cc21` the Potency was 50.1 µM (active). In the case of `O=C(OCc1ccccc1)c1ccccc1`, the Potency is reported as “inactive”. For `O=C(O)[C@H](O)[C@@H](O)[C@H](O)[C@H](O)CO`, the Potency was “inactive”. In the case of `COc1cc(CNC(=O)CCCC/C=C/C(C)C)ccc1O`, the Potency is reported as “inactive”. For `Nc1ccc(O)c(C(=O)O)c1`, the Potency was “inactive”. With `S=c1[nH]c2ccccc2s1` the Potency was “inactive”. For `c1ccc2sc(SSc3nc4ccccc4s3)nc2c1`, the Potency was “inactive”. With `C=CCCCCCCCCC(=O)O` the Potency was “inactive”. In the case of `CN1[C@@H]2CC[C@H]1CC(OC(=O)C(CO)c1ccccc1)C2` (stereo not given in full), the Potency is reported as “inactive”. In the case of `O=C(O)c1ccccc1Nc1cccc(C(F)(F)F)c1`, the Potency is reported as “inactive”.

Test: qHTS assay to identify small molecule inhibitors of chordoma cells - UCH-1 (AID 1259355); also: nearly all actives have a fitted effect of over 55% in size
Settings: UCH-1 chordoma viability, CellTiter-Glo, 48 h, combination, with auranofin plus four topoisomerase inhibitors; series mostly up to 46.1 µM
In short: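 Screening used approved and investigational drugs in 15-point titration against 800 seeded cells per well. A fixed combination of auranofin with camptothecin, doxorubicin, rubitecan and topotecan followed compound addition, and growth was scored by CellTiter-Glo after 48hr.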
In the case of `Cc1onc(-c2c(F)cccc2Cl)c1C(=O)N[C@@H]1C(=O)N2[C@@H]1SC(C)(C)[C@@H]2C(=O)O`, the Potency is reported as “inactive”. In the case of `CC1(C)C[C@@H]1C(=O)N/C(=C\CCCCSC[C@H](N)C(=O)O)C(=O)O`, the Potency is reported as “inactive”. For `O=C(Nc1ccc(C(=O)O)c(O)c1)c1ccccc1`, the Potency was “inactive”. In the case of `O=C(OCc1ccccc1)c1ccccc1`, the Potency is reported as “inactive”. For `Cc1ccc(C(=O)c2ccc(CC(=O)O)n2C)cc1`, the Potency was “inactive”. In the case of `O=C(O)[C@H](O)[C@@H](O)[C@H](O)[C@H](O)CO`, the Potency is reported as “inactive”. In the case of `COc1cc(CNC(=O)CCCC/C=C/C(C)C)ccc1O`, the Potency is reported as “inactive”. With `C=C(Nc1ccc(OCC)cc1)Nc1ccc(OCC)cc1` the Potency was “inactive”. In the case of `Nc1ccc(O)c(C(=O)O)c1`, the Potency is reported as “inactive”. In the case of `CC(C(=O)O)c1ccc2c(c1)[nH]c1ccc(Cl)cc12` (stereo not given), the Potency is reported as “inactive”. With `C[S+](CC[C@H](N)C(=O)O)C[C@H]1O[C@@H](n2cnc3c(N)ncnc32)[C@H](O)[C@@H]1O` (stereo not given in full) the Potency was “inactive”. For `O=C(O)Cc1ccc(-c2ccccc2)cc1`, the Potency was “inactive”. In the case of `CO[C@H]1C[C@@H]2CC[C@@H](C)[C@@](O)(O2)C(=O)C(=O)N2CCCC[C@H]2C(=O)O[C@H]([C@H](C)C[C@@H]2CC[C@@H](O)[C@H](OC)C2)CC(=O)[C@H](C)C=C(C)[C@@H](O)[C@@H](OC)C(=O)[C@H](C)C[C@H](C)/C=C/C=CC=C1C`, the Potency is reported as “inactive”. For `C=CCN1C(=O)C(CC(C)C)NC1=S` (stereo not given), the Potency was “inactive”. With `O=C1CC[C@@H](C(=O)N2CSC[C@H]2C(=O)O)N1` ([pGlu]-[Thz]-OH) the Potency was “inactive”. For `c1ccc2sc(SSc3nc4ccccc4s3)nc2c1`, the Potency was “inactive”. In the case of `CC(=O)[C@]1(O)Cc2c(O)c3c(c(O)c2[C@@H](O[C@H]2C[C@H](N)[C@H](O)[C@H](C)O2)C1)C(=O)c1c(O)cccc1C3=O`, the Potency is reported as 1.58 µM (active). For `COc1cc(/C=C/C(=O)CC(=O)/C=C/c2ccc(O)c(OC)c2)ccc1O`, the Potency was “inactive”. In the case of `O=C(O)[C@H](CC(=O)N1C[C@H]2CCCC[C@H]2C1)Cc1ccccc1`, the Potency is reported as “inactive”. In the case of `CCCCCC[C@@H](O)C/C=C\CCCCCCCC(=O)O`, the Potency is reported as “inactive”. With `CCCCC[C@H](O)/C=C/[C@@H]1[C@@H](C/C=C\CCCC(=O)O)[C@@H](O)C[C@H]1O` the Potency was “inactive”. With `C=CCCCCCCCCC(=O)O` the Potency was “inactive”. With `CN1[C@@H]2CC[C@H]1CC(OC(=O)C(CO)c1ccccc1)C2` (stereo not given in full) the Potency was “inactive”. For `CC1(C)S[C@@H]2[C@H](NC(=O)[C@H](N)c3ccc(O)cc3)C(=O)N2[C@H]1C(=O)O`, the Potency was “inactive”. With `CC[C@H]1OC(=O)[C@H](C)[C@@H](O[C@H]2C[C@@](C)(OC)[C@@H](O)[C@H](C)O2)[C@H](C)[C@@H](O[C@@H]2O[C@H](C)C[C@H](N(C)C)[C@H]2O)[C@](C)(O)C[C@@H](C)C(=O)[C@H](C)[C@@H](O)[C@]1(C)O` the Potency was “inactive”. With `CC[C@H]1OC(=O)[C@H](C)C(=O)[C@H](C)[C@@H](O[C@@H]2O[C@H](C)C[C@H](N(C)C)[C@H]2O)[C@](C)(OC)C[C@@H](C)C(=O)[C@H](C)[C@H]2N(CCCCn3cnc(-c4cccnc4)c3)C(=O)O[C@]12C` the Potency was “inactive”. For `O=C(O)COc1ccc(C(=O)c2cccs2)c(Cl)c1Cl`, the Potency was “inactive”. In the case of `O=C(O)/C=C/C(O)c1ccc(Cl)cc1` (stereo not given), the Potency is reported as “inactive”. In the case of `CC(=O)O[C@H]1C[C@@]2(C)[C@@H](C[C@@H](O)[C@H]3[C@@]4(C)CC[C@@H](O)[C@@H](C)[C@@H]4CC[C@@]32C)/C1=C(\CCC=C(C)C)C(=O)O`, the Potency is reported as “inactive”. In the case of `O=C(O)c1ccccc1Nc1cccc(C(F)(F)F)c1`, the Potency is reported as “inactive”.
